Source: PubChem BioAssay (National Center for Advancing Translational Sciences (NCATS))
This is a sample that favours compounds with a hit; in the whole collection about 6.9% have one here.
KB-V1 cytotox: qHTS assay for MDR1-selective chemotherapeutics: Primary screen using the drug-selected MDR subline cells KB-V1 | KB-V1 MDR cells viability, CellTiter-Glo, 72 h | Potency, µM (doses to about 46.1 µM), actives largely listed as cytotoxic | hit rate 3.4% among 400,000; also: nearly all actives have a fitted effect of over 60% in size
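Compound-treated KB-V1 multidrug-resistant cells, 72 h, 37 degrees C; viability by CellTiter-Glo. Fitted qHTS curves give the values.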
SW480 rerep: A quantitative high throughput screen for small molecules that induce DNA re-replication in SW480 colon adenocarcinoma cells; SW480 DNA re-replication, Hoechst DNA content imaging, 48 h; Potency, µM (top dose mostly 46.1 µM), usual class: activators; hit rate 1.8% among 340,000; AID 624297, 2012; also: nearly all actives have a fitted effect of over 55% in size
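Cells (250 per well) received 23 nL compound or DMSO by pin tool and were kept 48 hr at 37 C, 5% CO2. Nuclei were then stained with Hoechst for 40 min and scanned for DNA content.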
KB-3-1 tox: qHTS assay for MDR1-selective chemotherapeutics: Primary screen using the parental adenocarcinoma cell KB-3-1. hit rate 1.4% among 400,000. Potency, µM (titrated, usually from 46.1 µM), usual class: cytotoxic. KB-3-1 viability, CellTiter-Glo ATP luminescence, 72 h; also: nearly all actives have a fitted effect of over 60% in size
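KB-3-1 parental drug-naive adenocarcinoma cells in DMEM/10% FBS, incubated 72 h at 37 C with pin-transferred compounds across a concentration series. Viability by CellTiter-Glo luminescence; concentration-response curves fitted after normalization.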
Giardia killer: Small Molecules that selectively kill Giardia lamblia: qHTS; Giardia lamblia trophozoite viability; activity change, % at 7.66 µM, hits read low; hit rate 0.15% among 340,000; in the data active = activity change below about -80%; inconclusive = between about -30% and that limit;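 also: parasites exposed to compound for two days anaerobically before the ATP read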
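Anaerobic 48 hrs incubation at 37 deg C of 100 trophozoites/well with test compounds; ATPLite 1-Step luminescence, 15-30 min RT, reports cellular ATP as viability.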
MCF10A rereplic: A quantitative high throughput screen for small molecules that induce DNA re-replication in MCF 10a normal breast cells; MCF 10A DNA re-replication, Hoechst nuclear intensity, 48 h; hit rate 2.9% among 350,000; AID 624296, 2012; Potency, µM (top dose mostly 46.1 µM), hits mostly activators; also: nearly all actives have a fitted effect of over 50% in size
ASM inhibitor: Inhibitors of Secretory Acid Sphingomyelinase (S-ASM): qHTS | hit rate 0.006% among 340,000 | Potency, µM (titrated, usually from 57.5 µM), hits mostly inhibitors | AID 504937, 2011 | placental ASM, HMU-PC fluorogenic substrate, 60 min
Target sequence (P17405 47-631 limits assumed): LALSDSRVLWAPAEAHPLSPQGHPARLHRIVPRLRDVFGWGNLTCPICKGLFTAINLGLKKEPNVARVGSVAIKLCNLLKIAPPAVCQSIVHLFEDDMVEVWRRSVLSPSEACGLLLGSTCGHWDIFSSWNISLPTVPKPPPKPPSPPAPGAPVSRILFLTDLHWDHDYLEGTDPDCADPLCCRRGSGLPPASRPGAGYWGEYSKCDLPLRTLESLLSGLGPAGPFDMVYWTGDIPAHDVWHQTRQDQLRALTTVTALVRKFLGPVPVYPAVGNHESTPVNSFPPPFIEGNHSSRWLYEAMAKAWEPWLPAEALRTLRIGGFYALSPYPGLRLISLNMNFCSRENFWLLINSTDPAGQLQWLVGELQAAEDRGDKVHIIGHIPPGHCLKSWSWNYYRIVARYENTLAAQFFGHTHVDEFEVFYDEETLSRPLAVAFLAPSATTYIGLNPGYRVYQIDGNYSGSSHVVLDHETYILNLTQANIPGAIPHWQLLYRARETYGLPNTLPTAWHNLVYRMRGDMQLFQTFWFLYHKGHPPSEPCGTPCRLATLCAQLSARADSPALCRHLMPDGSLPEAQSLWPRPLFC
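Human placenta-derived ASM enzyme was preincubated with compound for 10 minutes at room temperature, then given fluorogenic substrate HMU-PC0 (9 uM final) for 60 minutes at 37 °C; a pH 10 stop preceded fluorescence reading at Ex 386/Em 447 nm.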
Numbers stand for hits; . = inactive; ? = inconclusive; / = not tested or not shown; [ ] = dose if it differs, or a comment. Unless noted, calls follow the shape of the dose curve; as a rule, active = well fitted curve in the direction sought with a large enough effect; inconclusive = small, poorly fitted or top-dose-only effect, or another doubt; inactive = no such curve, though single readings can be large; an effect the other way counts as inactive or inconclusive.

SMILES	KB-V1 cytotox	SW480 rerep	KB-3-1 tox	Giardia killer	MCF10A rereplic	ASM inhibitor
Cc1c(Cl)cccc1NC(=O)CCS(=O)(=O)c1cccc2nsnc12	.	/	.	/	/	/
COc1ccc(N/C=C2/Sc3ccccc3NC2=O)cc1	.	.	.	.	.	.
c1ccc(CCNc2ncnc3ccccc23)cc1	?	.	?	.	.	.
CN(C)c1ccc(C2CC(c3cccc(NS(C)(=O)=O)c3)=NN2C(=O)c2ccccc2)cc1 (configuration not stated)	.	.	.	.	.	.
O=C(Nc1ccccc1Sc1ccccc1)c1cnn2c1NC(=C1CC1)C=C2C(F)F	.	/	?	.	/	/
S=C1SCN(Cc2ccco2)CN1Cc1ccco1	.	13µM	.	.	?	.
Cc1ccc(-c2nnn(CC(=O)N(CC(=O)NC3CCCCC3)c3ccccc3F)n2)o1	?	.	.	.	.	.
Cc1ccc(S(=O)(=O)NCCNC(=O)CN2CCOCC2)cc1	.	.	?	.	.	.
N#C/C(=N\O)c1nc2ccccc2s1	.	.	.	.	.	.
CCCCC(=NCCc1c(C)[nH]c2ccccc12)C1=C(O)CC(c2ccccc2)CC1=O (configuration not stated)	9.2µM	10µM	13µM	.	8.2µM	.
CCc1ccc(OCC(=O)Nc2ccc(-c3cc4ccccc4oc3=O)c(OC)c2)cc1	?	2.3µM	?	.	.	.
Cc1ccc(C)c(Cn2c(=O)cc(C)c3c(C)nn(C)c32)c1	?	/	.	/	/	/
CS(=O)(=O)c1ccc(C(=O)OCC(=O)Nc2cc(C(F)(F)F)ccc2Cl)cc1[N+](=O)[O-]	.	/	?	.	/	/
CC1CC(NC(=O)c2cc3c(=O)n4ccccc4nc3n2C)CC(C)(C)C1 (configuration not stated)	?	10µM	.	.	10µM	.
Cc1ccc(C(=O)Nc2nnc(S(=O)(=O)N(C)Cc3ccc(F)cc3)s2)cc1	.	/	.	/	/	/
CNc1oc(/C=C/c2cc(OC)c(OC)c(OC)c2)nc1C#N	/	/	/	.	/	/
O=C(OCC(=O)c1c[nH]c2ccccc12)c1ccc([N+](=O)[O-])s1	?	21µM	.	.	.	.
CN(C)c1ccc(CNC(=O)C2CCN(S(=O)(=O)c3ccc4[nH]c(=O)ccc4c3)CC2)cc1	?	/	.	/	/	/
CCc1noc(C)c1C(=O)Nc1sc(C(=O)N(C)C)c(C)c1C#N	.	.	.	.	.	.
Cc1ccc(NC(=O)CC2Sc3ccccc3NC2=O)c(Br)c1 (configuration not stated)	.	/	.	/	/	/
COc1ccccc1N1CCN(CCC(=O)Nc2ccc3c(c2)OCO3)CC1	20.6µM	.	.	.	.	.
Cc1cccc(COC[C@H](Cc2ccccc2)N2CCN(C(=O)c3cccc(Cl)c3)CCC2=O)c1	18µM	/	?	/	/	/
CCCCNC(=O)C[C@@H]1C[C@@]2(C(=O)OC)CC(C)(C)CC=C2N(CCc2ccc(OC)c(OC)c2)C1=O	?	/	.	/	/	/
c1ccc(Cc2nn3c(Cn4nnc5ccccc54)nnc3s2)cc1	23µM	.	.	.	.	.
CCN1CSC(=S)N(Cc2ccccc2)C1	.	18µM	?	.	?	.
SMILES	KB-V1 cytotox	SW480 rerep	KB-3-1 tox	Giardia killer	MCF10A rereplic	ASM inhibitor
Cn1c(=O)n(-c2ccc(C(C)(C)C#N)cc2)c2c3cc(-c4cnc5ccccc5c4)ccc3ncc21	.	/	?	/	/	/
COc1cccc(/C=N\NC(=O)c2ccc(Cn3cc(Br)c([N+](=O)[O-])n3)o2)c1O	?	0.73µM	?	.	?	.
CCOC(=O)C1=C(C)NC2=C(C(=O)c3ccccc32)C1c1ccc([N+](=O)[O-])o1 (configuration not stated)	?	.[9.22 µM]	.	-95	.	.
C[N+](C)(C)c1ccc(/C=C/c2ccnc3ccccc23)cc1	?	/	18.4µM	/	/	/
CCOc1ccccc1N1CCN(C(=O)C2CSC3(C)CCC(=O)N23)CC1 (configuration not stated)	18.4µM	.	.	.	.	.
CCN1CCOC(=O)C1CC(=O)Nc1ccc(C)c(Cl)c1 (configuration not stated)	?	/	.	/	/	/
CN(C(=O)COC(=O)c1nc(Cl)c(Cl)c(Cl)c1Cl)C1CCS(=O)(=O)C1 (configuration not stated)	?	?	?	.	3.7µM	.
CCCCCCCCNc1ccccc1S(=O)(=O)NCc1ccccc1	.	.	.	.	5.2µM	?
C[C@@H](C(=O)NCc1ccccn1)[C@H]1C[C@]1(C)[C@H](NC(=O)OCc1ccccc1)c1ccccc1	?	.	.	.	21µM	.
CNC(=O)C1CCC(Cn2c(=O)c3sccc3n(CC(=O)NCc3ccc(F)cc3)c2=O)CC1 (configuration not stated)	.	/	.	/	/	/
C#CCCOC(=O)Nc1ccccc1	.	.	.	?	.	.
CCOc1ccc(-c2cc(C(=O)NCCCn3ccnc3)c3cc(Br)ccc3n2)cc1	?	?	?	.	?	.
COc1ccccc1NC(=O)c1csc2c1CCCC2	16µM	.	.	.	.	.
O=C(CCN1CCC(c2ccccc2)C1)c1ccccc1 (configuration not stated)	.	?	.	.	?	.
Cc1onc(-c2ccccc2)c1C(=O)OCc1nnc(-c2ccc([N+](=O)[O-])cc2)o1	15µM	.	.	.	.	.
Cc1ccc(N/C=C2/Sc3ccccc3NC2=O)cc1	?	.	.	.	18µM	.
COc1ccc(CN2C(=O)CSCC2=O)cc1OC	?	.	.	.	.	.
CC(C)(C)NC(=O)C[C@H]1C[C@H](C(=O)N2CCOCC2)[C@@]2(C)c3[nH]c4ccc(Cl)cc4c3CCN2C1=O	.	.	.	.	.	.
CCOC(=O)c1cn2nc(-c3ccc(OC)cc3)cc2nc1C1CCN(C(=O)OC(C)(C)C)CC1	6.5µM	.	.	.	?	.
CN=C1NC(C)(C)C2CCC(C)(CC2)S1	.	.	.	.	11.6µM	.
Cc1cc(C)nc(NC(N)=NCCc2ccccc2)n1	.	16µM	5.2µM	.	18µM	.
COC(=O)C(CCSC)Nc1ncnc2onc(-c3ccc(F)cc3)c12 (configuration not stated)	?	/	.	/	/	/
CCCCN(C)c1ncnc2c1cnn2-c1cccc(Cl)c1	.	/	.	/	/	/
CCOC(=O)N1CCC(NC(=O)c2ccc(Cl)cc2)CC1	.	.	.	.	.	.
Cc1cc(NC(=O)/C=C/c2cccc(F)c2)n(-c2nc3ccccc3[nH]2)n1	?	?	?	.	16µM	.
